Compound activity: PubChem BioAssay, Broad Institute
Pf Dd2 inh – inhibitors of Plasmodium falciparum Dd2 growth; P. falciparum Dd2 growth, SYBR Green, 72 h; active compounds read low; activity change, % at 10 µM; 94,000 compounds, 2.3% hits; in the data active means activity change below about -80%; inconclusive means no clear call, values can overlap the other calls
C diff growth – blocks growth of Clostridium difficile | Clostridium difficile clinical isolate growth, OD600, 24 h; active compounds read low | 86,000 compounds, 0.25% hits | growth activity, negative = inhibition, % at 16 µg/mL (by protocol);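 active means mean growth activity at or below -80% and every replicate also at or below -80%; inconclusive means mean at or below -80% but some replicate above -80%; inactive means mean growth activity above -80%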;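 further: 0% = DMSO wells and -100% = levofloxacin 16 µg/mL wells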
T cruzi growth-1 – inhibitors of T. cruzi proliferation. T. cruzi beta-gal in NIH3T3, GalScreen luminescence, 90 h. 77,000 compounds, 5.9% hits. inhibition, % at 8.34 µM;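 active means mean inhibition above about 93%, with at least 55% of replicates each passing it, limit read from the data, passing the limit was not always enough; inconclusive means only one of those two conditions holds; inactive means neither condition holds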
T cruzi growth-2 – Trypanosoma cruzi proliferation inhibition | shares compounds with T cruzi growth-1 | T. cruzi beta-gal in NIH3T3, GalScreen luminescence, 90 h | inhibition, % at 8.35 µM | 5,600 compounds, 72% hits;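 active means mean replicate inhibition above about 95% and at least 55% of replicates individually reaching it, limit read from the data; inconclusive means only one of the two criteria is met; inactive means neither criterion is met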
T cruzi growth-3 – Trypanosoma cruzi proliferation inhibition. shares compounds with T cruzi growth-1. T. cruzi beta-gal in NIH3T3, GalScreen luminescence, 90 h. inhibition, % at 2.09 µM. 5,600 compounds, 21% hits. AID 651740;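 active means mean inhibition above about 95%, with at least 55% of replicates also reaching it, limit read from the data; inconclusive means meets just one of the two conditions; inactive means meets neither condition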;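 further: plate controls were neutral control median for no effect and positive control median for full effect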
NIH3T3 tox – kills mouse NIH/3T3 fibroblasts; cytotoxicity (signal decrease), % at 8.35 µM; 5,600 compounds, 14% hits; AID 651742; NIH/3T3 viability, CellTiter-Glo ATP luminescence, 90 h; shares compounds with T cruzi growth-1;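 active means mean signal decrease across replicates above about 35% based on untreated-well scatter, with enough replicates individually passing, limit read from the data; inconclusive means no rule stated though some were filed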;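 further: 0% = median of neutral control wells and 100% = median of positive control wells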
3T3 cytotox 2 – cytotoxicity in mouse NIH/3T3 fibroblasts | 5,600 compounds, 56% hits | AID 651744 | shares compounds with T cruzi growth-1 | inhibition, % at 24.9 µM | NIH/3T3 viability, CellTiter-Glo ATP luminescence, 90 h;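 active means mean loss of cell viability signal at or above a set limit, and enough replicates individually reaching it; inconclusive means meets only the mean limit or only the replicate share; inactive means meets neither condition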;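 further: 0% = median of neutral control wells and 100% = median of positive control wells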
Active calls of the source: *; u = inconclusive; x = no result given. An excerpt weighted towards active compounds, which were near 6.7% of everything screened.

SMILES	Pf Dd2 inh	C diff growth	T cruzi growth-1	T cruzi growth-2	T cruzi growth-3	NIH3T3 tox	3T3 cytotox 2
C[C@@H]1CN([C@@H](C)CO)C(=O)c2cc(C3=CCCCC3)cnc2O[C@@H]1CN(C)C(=O)Cc1ccccc1	x	12.4	89.4	x	x	x	x
C[C@H](CO)N1C[C@H](C)[C@@H](CN(C)S(=O)(=O)c2ccccc2)OCCCC[C@H](C)Oc2ccc(NC(=O)C3CCCCC3)cc2C1=O	-53.3	-5.5	54.9	x	x	x	x
CCCNC(=O)N1[C@@H](C#N)[C@@H](c2ccc(C#Cc3ccc(F)cc3)cc2)[C@@H]1CO	-67.7	-11.0	103.2*	107.2*	102.8*	-1.3	u
CO[C@@H]1CC[C@H]2CCOc3ccc(C#N)cc3C(=O)N(C)C[C@@H](OC)[C@@H](C)C(=O)N(C)C[C@@H]1O2	x	-3.4	-8.6	x	x	x	x
CCCN1[C@H](C(=O)OC)[C@@H](CO)[C@@H]2Cn3c(ccc(C4=CCCC4)c3=O)[C@@H]21	-0.2	-0.4	14.0	x	x	x	x
CC(=O)N(C)C[C@@H]1Oc2cc(C#CC(C)C)ccc2S(=O)(=O)N([C@@H](C)CO)C[C@H]1C	-26.9	2.7	-36.0	x	x	x	x
C/C=C/c1ccc2c(c1)O[C@@H](CN(C)C(=O)C1CCOCC1)[C@@H](C)CN([C@H](C)CO)S2(=O)=O	21.7	1.7	5.9	x	x	x	x
C[C@@H]1CN([C@@H](C)CO)C(=O)Cc2cc(NC(=O)C3CCCCC3)ccc2O[C@H]1CN(C)C	39.9	-3.6	-17.2	x	x	x	x
Cc1ccc(S(=O)(=O)N(C)C[C@H]2Oc3ccc(NC(=O)Nc4c(C)noc4C)cc3CC(=O)N([C@@H](C)CO)C[C@H]2C)cc1	-8.0	-1.9	8.4	x	x	x	x
C/C=C/c1ccc([C@H]2[C@@H](CO)N3CCCCN(S(=O)(=O)c4ccccc4)C[C@@H]23)cc1	19.6	1.5	101.5*	99.9*	-16.1	4.3	2.4
C[C@H](CO)N1C[C@H](C)[C@H](CN(C)C(=O)C2CCCCC2)OCCCC[C@H](C)Oc2ccc(NC(=O)c3ccncc3)cc2C1=O	53.5	-3.5	18.2	x	x	x	x
CO[C@@H]1CN(C)C(=O)c2cc(NC(=O)Nc3ccccc3F)ccc2OC[C@@H](C)N(CC2CC2)C[C@@H]1C	4.5	x	-13.6	x	x	x	x
CNC[C@H]1OCCCC[C@@H](C)Oc2ccc(NC(=O)Nc3ccc(OC)cc3)cc2C(=O)N([C@H](C)CO)C[C@H]1C	-0.1	-1.5	20.8	x	x	x	x
COc1cccc(S(=O)(=O)N2CCCCN3[C@H](CO)[C@H](c4ccc(C#CC(C)C)cc4)[C@H]3C2)c1	-68.6	54.4	97.2*	106.2*	107.5*	32.8	103.4*
C[C@@H]1CCCCO[C@H](CN(C)C(=O)Nc2cccc3ccccc23)[C@H](C)CN([C@@H](C)CO)C(=O)c2cc(NC(=O)Nc3ccc(F)cc3)ccc2O1	-82.7*	7.2	100.9*	111.6*	60.2	-13.6	-10.8
COc1ccc(S(=O)(=O)N(C)C[C@@H]2OCCCC[C@H](C)Oc3ccc(NC(=O)Nc4ccc5c(c4)OCO5)cc3C(=O)N([C@H](C)CO)C[C@@H]2C)cc1	-81.1*	-5.6	103.0*	106.6*	89.7	10.0	10.0
C[C@@H]1CCCCO[C@H](CN(C)S(C)(=O)=O)[C@@H](C)CN([C@H](C)CO)C(=O)c2cc(NC(=O)CCCN(C)C)ccc2O1	28.0	-2.8	-5.7	x	x	x	x
C[C@@H]1CN([C@@H](C)CO)C(=O)c2cccc(NC(=O)Nc3ccc(C(F)(F)F)cc3)c2O[C@H]1CN(C)Cc1ccc(Cl)c(Cl)c1	-12.7	8.9	129.7*	102.5*	115.9*	38.8*	89.0*
CC(C)CC#Cc1ccc([C@H]2[C@H]3CN(C(=O)c4ccc5c(c4)OCO5)CCCCN3[C@H]2CO)cc1	-34.8	-1.3	113.3*	100.9*	78.1	14.4	103.6*
Cc1noc(C)c1NC(=O)N(C)C[C@@H]1OCc2ccccc2-c2ccccc2C(=O)N([C@@H](C)CO)C[C@@H]1C	16.3	-2.5	-21.1	x	x	x	x
COc1ccccc1NC(=O)N1CCCCN2[C@@H](CO)[C@H](c3ccc(-c4ccccc4)cc3)[C@@H]2C1	2.0	50.6	102.1*	99.5*	74.1	45.5*	103.5*
COC(=O)N(C)C[C@@H]1OCc2ccccc2-c2c(n(C)c3ccccc23)C(=O)N([C@@H](C)CO)C[C@H]1C	-2.3	x	-7.4	x	x	x	x
